tested on: ZAK; conditions: concentration: 1 μM, replicates: in singlicate; n = 1
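Further: KINOMEscan kinase panel screen.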

SMILES	%Inh [%]
Nc1ncnc2[nH]c(-c3ccccc3)nc12 [AH5015]	33
Cc1cc(-c2ccc3c(c2)CC[C@@H](N[C@@H](C)c2ccccc2)C3)cnc1N.Cl [GW412617]	1
Cc1ccc(-c2cc(-c3c[nH]nc3-c3ccccn3)ccn2)cc1 [GW684088]	0
O=C(Nc1n[nH]c2cc(-c3cccc(F)c3F)ccc12)C1CC1 [SB-733894]	0
O=C(Nc1ccc2c(c1)OCO2)NC1CCN(c2ccnc(Nc3ccc(F)cc3)n2)C1 (centres unmarked) [GSK1379724]	28
O=c1cc(N2CCOCC2)nc2n(Cc3cccc(Cl)c3Cl)ccn12 [GSK2286295]	6
COc1cccc(NC(=O)NC2CCN(c3ccnc(Nc4ccc(F)cc4)n3)C2)c1 (centres unmarked) [GSK1379721]	42
CN(C)CCN(C)C(=O)c1cc(-c2ccncc2)c(-c2ccc(Cl)c(O)c2)o1.Cl.Cl [SB-710397]	41
CC(C)(C)c1ccc(C(=O)Nc2cn3cc(Cl)ccc3n2)cc1	0
COc1cc2nccc(Nc3ccc(NC(=O)c4ccc(C)cc4)c(O)c3)c2cc1OC.Cl [GW440132]	23
O=C1NC(=O)C(N2CCc3ccccc32)=C1c1ccccc1Cl [SB-373598]	17
COc1cc2ncn(-c3cc(OCC4CCCO4)c(C(N)=O)s3)c2cc1OC (centres unmarked) [GSK204607]	6
COc1cc(Nc2nccc(N3CCC(NC(=O)Nc4cc(C)ccc4C)C3)n2)cc(OC)c1OC (centres unmarked) [GSK1379762]	3
Cl.NC(=O)c1cccc(Nc2nccc(Nc3ccc(Oc4cccc(Cl)c4)c(Cl)c3)n2)c1 [GW659008]	53

— article PMC5540273 (PLoS ONE, 2017)
